Results on 8 molecules are retold here after ChEMBL document CHEMBL1961873, “Compounds: GSK PKIS; Assays: Nanosyn kinase panel” (2012).

For assay [1], the target named is Sphingosine kinase 1 (Homo sapiens) (UniProt Q9NYA1). Particulars: at 1 µM.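 Further: mean SPHK1 inhibition value reported from the GSK PKIS kinase panel screen.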
In assay [2] the target is T1, Sphingosine kinase 2 (Homo sapiens) (UniProt Q9NRA0).
T1 sequence (whole entry): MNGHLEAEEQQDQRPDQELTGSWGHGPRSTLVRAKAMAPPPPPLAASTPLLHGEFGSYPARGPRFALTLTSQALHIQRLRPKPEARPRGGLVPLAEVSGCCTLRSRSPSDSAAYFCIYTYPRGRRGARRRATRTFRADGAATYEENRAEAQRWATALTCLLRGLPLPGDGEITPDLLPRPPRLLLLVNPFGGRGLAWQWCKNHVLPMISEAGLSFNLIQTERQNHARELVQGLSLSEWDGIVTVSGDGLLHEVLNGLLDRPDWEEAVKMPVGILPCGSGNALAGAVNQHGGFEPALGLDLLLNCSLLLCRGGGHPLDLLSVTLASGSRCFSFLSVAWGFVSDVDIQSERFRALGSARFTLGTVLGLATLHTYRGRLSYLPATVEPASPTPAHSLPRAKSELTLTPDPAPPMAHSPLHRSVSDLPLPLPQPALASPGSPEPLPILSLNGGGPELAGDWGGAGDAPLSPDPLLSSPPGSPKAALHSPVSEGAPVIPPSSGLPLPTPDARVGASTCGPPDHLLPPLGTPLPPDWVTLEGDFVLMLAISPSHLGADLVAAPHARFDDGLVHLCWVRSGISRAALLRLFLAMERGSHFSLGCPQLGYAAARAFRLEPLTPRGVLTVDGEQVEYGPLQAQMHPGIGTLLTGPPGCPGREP
To be noted: at 0.1 µM.

Assay [3] concerns the target T1, Sphingosine kinase 2 (Homo sapiens). Particulars: at 1 µM.
The target in assay [4] is Casein kinase II subunit alpha (Homo sapiens) (UniProt P68400). Particulars: at 0.1 µM.
For assay [5] the target is unchanged. To be noted: at 1 µM.
In assay [6] the target is T2, Inhibitor of nuclear factor kappa-B kinase subunit alpha (Homo sapiens) (UniProt O15111).
T2 sequence (whole entry): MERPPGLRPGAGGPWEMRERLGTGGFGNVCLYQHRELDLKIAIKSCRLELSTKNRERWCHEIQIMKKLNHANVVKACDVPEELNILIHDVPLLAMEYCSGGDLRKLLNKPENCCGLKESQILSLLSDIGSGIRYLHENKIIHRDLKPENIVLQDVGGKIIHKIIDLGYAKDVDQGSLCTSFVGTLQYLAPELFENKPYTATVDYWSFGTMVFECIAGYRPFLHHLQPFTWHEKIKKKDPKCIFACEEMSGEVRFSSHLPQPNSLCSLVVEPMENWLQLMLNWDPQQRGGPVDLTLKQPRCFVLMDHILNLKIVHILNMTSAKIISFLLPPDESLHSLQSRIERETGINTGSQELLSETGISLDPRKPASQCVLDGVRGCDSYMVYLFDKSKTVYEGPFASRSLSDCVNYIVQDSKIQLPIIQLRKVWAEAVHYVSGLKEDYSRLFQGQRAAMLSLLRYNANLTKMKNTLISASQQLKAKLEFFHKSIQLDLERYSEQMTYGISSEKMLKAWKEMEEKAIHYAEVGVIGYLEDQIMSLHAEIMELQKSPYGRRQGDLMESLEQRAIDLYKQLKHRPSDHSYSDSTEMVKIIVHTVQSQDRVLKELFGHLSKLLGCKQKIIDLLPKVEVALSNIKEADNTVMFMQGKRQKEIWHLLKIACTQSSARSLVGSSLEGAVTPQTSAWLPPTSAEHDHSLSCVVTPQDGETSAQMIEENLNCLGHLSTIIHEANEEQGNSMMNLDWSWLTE
To be noted: at 0.1 µM.

For assay [7], the target named is T2, Inhibitor of nuclear factor kappa-B kinase subunit alpha (Homo sapiens). To be noted: at 1 µM.
The target of assay [8] is T3, Inhibitor of nuclear factor kappa-B kinase subunit beta (Homo sapiens) (UniProt O14920).
T3 sequence (whole entry): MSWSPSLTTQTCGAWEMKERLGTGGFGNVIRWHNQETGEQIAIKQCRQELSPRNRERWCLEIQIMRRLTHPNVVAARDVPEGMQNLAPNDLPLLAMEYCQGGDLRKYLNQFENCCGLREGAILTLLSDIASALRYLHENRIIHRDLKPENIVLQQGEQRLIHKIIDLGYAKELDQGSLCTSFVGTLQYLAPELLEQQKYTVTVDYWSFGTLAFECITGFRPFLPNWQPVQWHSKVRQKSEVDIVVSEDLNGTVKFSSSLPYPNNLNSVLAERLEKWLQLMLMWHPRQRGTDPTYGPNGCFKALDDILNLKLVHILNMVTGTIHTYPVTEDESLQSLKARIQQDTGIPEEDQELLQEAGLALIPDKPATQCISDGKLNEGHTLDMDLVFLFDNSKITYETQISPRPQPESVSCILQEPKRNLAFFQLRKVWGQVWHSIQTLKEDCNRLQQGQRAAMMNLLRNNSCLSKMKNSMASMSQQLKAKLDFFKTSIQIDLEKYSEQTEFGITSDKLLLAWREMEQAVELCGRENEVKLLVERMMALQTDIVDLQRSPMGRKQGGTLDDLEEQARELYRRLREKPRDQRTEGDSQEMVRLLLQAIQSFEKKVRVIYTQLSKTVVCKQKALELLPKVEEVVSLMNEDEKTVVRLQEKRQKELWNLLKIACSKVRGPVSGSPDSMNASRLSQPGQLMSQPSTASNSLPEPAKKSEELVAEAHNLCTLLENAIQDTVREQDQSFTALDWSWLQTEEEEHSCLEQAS
Particulars: at 0.1 µM.

Assay [9] addresses T3, Inhibitor of nuclear factor kappa-B kinase subunit beta (Homo sapiens). Particulars: at 1 µM.
Assay [10] concerns the target T4, Inhibitor of nuclear factor kappa-B kinase subunit epsilon (Homo sapiens) (UniProt Q14164).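 Further: mean inhibition of IKKε reported, from the GSK PKIS dataset.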
T4 sequence (whole entry): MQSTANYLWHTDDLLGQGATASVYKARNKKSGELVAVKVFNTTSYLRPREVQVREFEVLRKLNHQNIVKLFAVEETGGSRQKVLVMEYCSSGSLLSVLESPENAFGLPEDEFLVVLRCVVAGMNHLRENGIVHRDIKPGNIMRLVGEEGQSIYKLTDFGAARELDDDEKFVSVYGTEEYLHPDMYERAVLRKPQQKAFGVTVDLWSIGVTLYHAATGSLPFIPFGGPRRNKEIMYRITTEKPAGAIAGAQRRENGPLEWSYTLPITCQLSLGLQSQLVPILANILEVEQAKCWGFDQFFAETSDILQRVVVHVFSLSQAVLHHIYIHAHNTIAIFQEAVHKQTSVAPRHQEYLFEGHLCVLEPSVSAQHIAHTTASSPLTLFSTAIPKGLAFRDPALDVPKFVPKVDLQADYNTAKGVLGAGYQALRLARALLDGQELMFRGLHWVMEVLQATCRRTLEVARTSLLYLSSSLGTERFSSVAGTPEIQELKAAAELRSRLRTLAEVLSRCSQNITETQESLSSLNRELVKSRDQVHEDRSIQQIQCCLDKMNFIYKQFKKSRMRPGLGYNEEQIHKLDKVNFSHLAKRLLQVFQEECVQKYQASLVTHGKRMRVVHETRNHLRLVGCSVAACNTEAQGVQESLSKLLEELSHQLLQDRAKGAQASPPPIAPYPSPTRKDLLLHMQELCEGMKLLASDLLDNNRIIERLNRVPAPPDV
Particulars: at 0.1 µM.

Chain of Sphingosine kinase 1 (Homo sapiens) (Q9NYA1 whole entry): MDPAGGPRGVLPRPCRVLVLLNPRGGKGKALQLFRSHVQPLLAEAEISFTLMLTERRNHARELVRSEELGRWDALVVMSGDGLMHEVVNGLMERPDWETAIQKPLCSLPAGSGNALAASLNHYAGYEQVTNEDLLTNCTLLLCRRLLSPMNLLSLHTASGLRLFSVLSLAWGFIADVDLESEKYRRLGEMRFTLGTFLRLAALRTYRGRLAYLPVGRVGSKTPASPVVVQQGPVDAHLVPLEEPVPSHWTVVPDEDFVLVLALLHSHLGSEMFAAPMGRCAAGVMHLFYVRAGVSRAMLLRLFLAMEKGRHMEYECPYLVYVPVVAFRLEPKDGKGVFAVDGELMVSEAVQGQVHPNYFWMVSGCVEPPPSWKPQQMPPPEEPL
Chain of Casein kinase II subunit alpha (Homo sapiens) (P68400 whole entry, looked up): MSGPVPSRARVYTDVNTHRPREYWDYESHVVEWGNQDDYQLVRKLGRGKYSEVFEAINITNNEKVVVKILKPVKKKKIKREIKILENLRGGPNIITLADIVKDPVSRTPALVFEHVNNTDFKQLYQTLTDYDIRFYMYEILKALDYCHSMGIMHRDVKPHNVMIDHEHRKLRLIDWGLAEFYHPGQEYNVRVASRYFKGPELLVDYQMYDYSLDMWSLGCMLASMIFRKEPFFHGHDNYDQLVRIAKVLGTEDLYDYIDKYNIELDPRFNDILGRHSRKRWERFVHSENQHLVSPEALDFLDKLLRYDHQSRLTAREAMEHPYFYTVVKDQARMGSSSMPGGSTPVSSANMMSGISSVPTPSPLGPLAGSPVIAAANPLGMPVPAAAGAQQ

With `O=C(Nc1n[nH]c2nc(-c3ccco3)c(Br)cc12)C1CC1`, the inhibition in assay [1] is -1.04%; in [2], 0.57%; in [3], 0.07%; in assay [4] it was -0.1%; in assay [5], -1.87%; in assay [6], -4.07%. Further, the inhibition in [7] is -2.15%; in assay [8], 1.61%; in assay [9] it was 2.38%; in assay [10] it was 3.19%.
Turning to `CNC(=O)c1cncc(/C=C/c2c(Cl)cccc2Cl)c1`, the inhibition in assay [1] was -1.49%; in assay [2] it was 0.89%; in assay [3] it was -2.09%; in assay [4], 16.9%; in assay [5], 14.9%; in assay [6], 1.91%. Besides, the inhibition came out at 0.72% in [7], 7.67% in assay [8], 11.4% in [9] and 5.94% in assay [10].
Take `COc1cc(C=NNc2ncnc3c2cnn3-c2ccccc2)ccc1O`: the inhibition is -3.84% in assay [1]; -0.52% in [2]; -2.55% in [3]; 9.38% in [4]; 41.6% in assay [5]; 10.6% in [6]. The inhibition in [7] is -1.27%; in assay [8] it was 3.33%; in assay [9], -0.52%; in [10], 3.38%.
As for `CC(=O)Nc1cccc(C#Cc2cncnc2Nc2ccc(OCc3cccc(F)c3)c(Cl)c2)n1`, the inhibition in [1] was 0.51%; in assay [2], 1.73%; in assay [3] it was -0.13%; in assay [4], 2.14%; in assay [5], 9.24%; in assay [6], 2.26%. Moreover, the inhibition in assay [7] is -1.99%; in [8], -3.08%; in assay [9], 2.94%; in [10] it was 2.95%.
With `COc1ccc(COc2ccc(Cc3cnc(N)nc3N)cc2OC)cc1`, the inhibition in assay [1] was -2.38%; in assay [2] it was 0.09%; in assay [3] it was -0.88%; in [4] it was -2.39%; in assay [5] it was -8.59%; in assay [6], 2.25%. The inhibition in assay [7] was -7.71%; in assay [8], -1.1%; in [9], -1.34%; in assay [10] it was -1.79%.
In the case of `CCn1c(-c2nonc2N)nc2c(N3CCCC3)nccc21`, the inhibition in [1] is -1.44%; in assay [2] it was 0.74%; in assay [3] it was -0.77%; in assay [4] it was -0.14%; in assay [5], -0.49%; in assay [6], 8.52%. Moreover, the inhibition was 5.88% in assay [7], 0.45% in assay [8], -0.76% in assay [9] and -2.71% in [10].
On to `Fc1cccc(COc2ccc(Nc3ncnc4sc(-c5cccs5)cc34)cc2Cl)c1`, for which the inhibition was 1.25% in [1]; -2.31% in assay [2]; 1.14% in [3]; -0.4% in assay [4]; 1.52% in assay [5]; 3.55% in assay [6]. The inhibition in assay [7] is 1.01%; in assay [8], 1.1%; in assay [9] it was 0.28%; in [10] it was -0.11%.
For `NC(=O)c1ccc(-c2nc(-c3ccccn3)c(-c3ccc4c(c3)OCO4)[nH]2)cc1`, the inhibition was -3.93% in [1]; -0.17% in assay [2]; -0.84% in assay [3]; 2.1% in [4]; 4.61% in assay [5]; 7.62% in assay [6]. In addition, the inhibition in assay [8] is 3.19%; in assay [9], 3.61%; in assay [10], 3.15%.

The inhibition is the relative decrease from the control value, in per cent.
